Reference: PubChem BioAssay (NCATS)
Records with an inconclusive call do not appear. Calls of active or inactive are those of the source. Calls follow the shape of the dose curve; as a rule, active = well fitted curve in the direction sought with a large enough effect; inconclusive = small, poorly fitted or top-dose-only effect, or another doubt; inactive = no such curve, though single readings can be large; an effect the other way counts as inactive or inconclusive.

Columns and labels:
[1] = qHTS of pediatric cancer cell lines to identify multiple opportunities for drug repurposing: Confirmatory screen for SJ-GBM2 cells (AID 1347116); settings: outcome: dose series up to 45.9 µM; also: nearly all actives have a fitted effect of over 60% in size
Outline: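 Viability measured as metabolically active cells via CellTiter-Glo luminescence following 48 hours of compound exposure, 11-point dilutions in confirmatory testing. 500-1,000 cells/well plated 5 hours before dosing; controls were DMSO and 2.3 µM bortezomib.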

[2] = qHTS of pediatric cancer cell lines to identify multiple opportunities for drug repurposing: Confirmatory screen for BT-37 cells (AID 1347117); also: nearly all actives have a fitted effect of over 55% in size; also: potency is read from the fitted curve at half-maximal effect
Outline: (§1)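 Cells (500-1,000/well) in growth media were settled 5 h at 37 degrees C, then given compounds for 48 h. Viability was read as CellTiter-Glo luminescence. Primary runs used MIPE at 11 points (0.78 nM-46 µM) and NPC at 8 points (0.59 nM-46 µM); follow-ups used 11 points.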

[3] = qHTS of pediatric cancer cell lines to identify multiple opportunities for drug repurposing: Confirmatory screen for TC32 cells (AID 1347118);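 also: cells exposed to compound for 48 h before the read; nearly all actives have a fitted effect of over 65% in size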; also: potency is read from the fitted curve at half-maximal effect
Outline: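 qHTS, TC32, 48 h drug treatment, CellTiter-Glo luminescence as a proxy for metabolically active cells; primary top concentration 46 µM (MIPE 11-pt, NPC 8-pt); confirmatory 11-pt.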

[4] = qHTS of pediatric cancer cell lines to identify multiple opportunities for drug repurposing: Confirmatory screen for MG 63 (6-TG R) cells (AID 1347119); also: nearly all actives have a fitted effect of over 55% in size
Outline: as §1

[5] = qHTS of pediatric cancer cell lines to identify multiple opportunities for drug repurposing: Confirmatory screen for control Hh wild type fibroblast cells (AID 1347121); also: nearly all actives have a fitted effect of over 70% in size
Outline: as §1

[6] = qHTS of pediatric cancer cell lines to identify multiple opportunities for drug repurposing: Confirmatory screen for U-2 OS cells (AID 1347122); also: nearly all actives have a fitted effect of over 65% in size; also: potency is read from the fitted curve at half-maximal effect
Outline: as §1

[7] = qHTS of pediatric cancer cell lines to identify multiple opportunities for drug repurposing: Confirmatory screen for RD cells (AID 1347124);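 also: cells exposed to compound for 48 h before viability readout; nearly all actives have a fitted effect of over 65% in size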
Outline: as §1

[8] = qHTS of pediatric cancer cell lines to identify multiple opportunities for drug repurposing: Confirmatory screen for Rh18 cells (AID 1347125); also: nearly all actives have a fitted effect of over 55% in size
Outline: as §1

[9] = qHTS of pediatric cancer cell lines to identify multiple opportunities for drug repurposing: Confirmatory screen for Rh30 cells (AID 1347126); also: nearly all actives have a fitted effect of over 55% in size
Outline: as §1

[10] = qHTS of pediatric cancer cell lines to identify multiple opportunities for drug repurposing: Confirmatory screen for Saos-2 cells (AID 1347127); also: nearly all actives have a fitted effect of over 60% in size; also: potency is read from the fitted curve at half-maximal effect
Outline: as §1

[11] = qHTS of pediatric cancer cell lines to identify multiple opportunities for drug repurposing: Confirmatory screen for OHS-50 cells (AID 1347128)
Outline: as §1

[12] = qHTS of pediatric cancer cell lines to identify multiple opportunities for drug repurposing: Confirmatory screen for SK-N-SH cells (AID 1347129);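 also: cells exposed to compound for 48 h before viability read; nearly all actives have a fitted effect of over 60% in size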
Outline: as §1

[13] = test system: Zika virus NS2B-NS3 protease; assay: Primary screen GU AMC qHTS for Zika virus inhibitors (AID 1347154); also: nearly all actives have a fitted effect of over 70% in size; also: potency is read from the fitted curve at half-maximal effect
Outline: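 Unlinked Zika NS2B hydrophilic domain/NS3 protease domain noncovalent complex (25 nM final) in 10 mM Tris-HCl pH 8.0, 0.01% Tween 20, with AMC peptide substrate. Fluorescence (ex 340, em 450 nm) change over 15 min, room temperature; percent inhibition fitted to 4-parameter Hill equation.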

[14] = biological target: Furin (Homo sapiens) (UniProt P09958); assay: Furin counterscreen qHTS for Zika virus inhibitors (AID 1347149); also: nearly all actives have a fitted effect of over 70% in size; also: potency is read from the fitted curve at half-maximal effect
Sequence of Furin (Homo sapiens) (P09958 whole entry, looked up): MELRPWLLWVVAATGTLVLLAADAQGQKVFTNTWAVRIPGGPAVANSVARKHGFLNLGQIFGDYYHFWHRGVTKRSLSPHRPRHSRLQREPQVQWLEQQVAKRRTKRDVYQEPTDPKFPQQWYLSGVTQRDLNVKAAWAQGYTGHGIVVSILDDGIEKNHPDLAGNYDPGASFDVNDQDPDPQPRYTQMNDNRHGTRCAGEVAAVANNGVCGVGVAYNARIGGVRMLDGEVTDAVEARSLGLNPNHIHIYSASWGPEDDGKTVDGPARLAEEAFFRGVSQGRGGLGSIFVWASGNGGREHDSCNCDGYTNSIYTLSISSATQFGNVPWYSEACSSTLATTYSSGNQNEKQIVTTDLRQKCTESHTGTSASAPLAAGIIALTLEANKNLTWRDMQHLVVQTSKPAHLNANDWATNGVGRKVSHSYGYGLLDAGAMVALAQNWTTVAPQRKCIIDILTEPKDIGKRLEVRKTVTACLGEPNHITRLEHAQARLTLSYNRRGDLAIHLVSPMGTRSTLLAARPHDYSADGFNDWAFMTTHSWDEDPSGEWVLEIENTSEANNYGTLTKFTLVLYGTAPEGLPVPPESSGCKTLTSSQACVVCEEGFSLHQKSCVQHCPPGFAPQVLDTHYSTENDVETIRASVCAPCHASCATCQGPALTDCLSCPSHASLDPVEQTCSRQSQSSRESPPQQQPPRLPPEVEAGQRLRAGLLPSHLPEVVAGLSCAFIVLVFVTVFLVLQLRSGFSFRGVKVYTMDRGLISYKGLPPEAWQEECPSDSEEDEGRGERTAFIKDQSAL
Outline: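 Counterscreen measures cleavage of 2 microM BOC-RVRR-AMC, below its ~15 microM Km, by 5 nM full-length human furin at pH 7.0 after a 15-min compound preincubation. Inhibition derives from the 15-min fluorescence increase at 37C.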

[15] = test system: Zika virus NS2B-NS3 protease (linked construct); assay: Confirmatory screen NINDS AMC qHTS for Zika virus inhibitors (AID 1347152); settings: Purified linked NS2B-NS3, AMC substrate fluorescence; also: potency is read from the fitted curve at half-maximal effect; nearly all actives have a fitted effect of over 70% in size
Outline: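 In this dose-response qHTS, AMC release from 10 microM Bz-Nle-KRR-AMC by 1 nM linked protease is measured over 15 minutes (about 20% conversion) at pH 8.0. Percent inhibition is fitted to a 4-parameter Hill curve.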

[16] = test system: Zika virus NS2B-NS3 protease (unlinked complex); assay: Confirmatory screen GU AMC qHTS for Zika virus inhibitors (AID 1347153); settings: Recombinant NS2B-NS3 protease, AMC substrate fluorescence
Outline: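 Fluorescence change (ex 340/em 450 nm) over 15 min, ~20% substrate conversion, normalized to no-inhibitor and no-enzyme controls, then Hill-fitted. Unlinked protease at 25 nM; AMC peptide 10 µM.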

[17] = biological target: N-terminal Xaa-Pro-Lys N-methyltransferase 1 (Homo sapiens) (UniProt Q9BV86); assay: qHTS Assay for Inhibitors of N-terminal methyltransferase 1 (NTMT1): LOPAC validation of the NTMT1 SAHH-coupled ThioGlo3 Assay (AID 1347143)
Sequence of N-terminal Xaa-Pro-Lys N-methyltransferase 1 (Homo sapiens) (Q9BV86 whole entry, looked up): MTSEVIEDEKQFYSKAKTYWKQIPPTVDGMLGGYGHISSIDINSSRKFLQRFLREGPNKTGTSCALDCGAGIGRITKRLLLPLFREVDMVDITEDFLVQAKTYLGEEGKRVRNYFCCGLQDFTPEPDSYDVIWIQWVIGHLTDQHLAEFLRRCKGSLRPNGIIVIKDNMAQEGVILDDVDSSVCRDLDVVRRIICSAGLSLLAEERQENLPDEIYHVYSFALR
Outline: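 In this qHTS pilot against the LOPAC set, 125nM NTMT1 met compounds tested at multiple concentrations, and fluorescence was normalized to background.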

[18] = test system: Zika virus NS2B-NS3 protease (unlinked); assay: Optimization of GU AMC qHTS for Zika virus inhibitors: Unlinked NS2B-NS3 protease assay (AID 1347151); also: series mostly up to about 52 µM; nearly all actives have a fitted effect of over 80% in size
Outline: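 Percent inhibition is derived from the 15-min change in AMC fluorescence, normalized against no-inhibitor and no-enzyme controls, then fitted to a 4-parameter Hill curve. Aprotinin was the intraplate control.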

[19] = qHTS of pediatric cancer cell lines to identify multiple opportunities for drug repurposing: Confirmatory screen for Rh41 cells (AID 1347123);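 also: 48 h compound exposure; nearly all actives have a fitted effect of over 60% in size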; also: potency is read from the fitted curve at half-maximal effect
Outline: as §1

[20] = Confirmatory screen GU Rhodamine qHTS for Zika virus inhibitors qHTS (AID 1347157); settings: purified enzyme assay, Rhodamine110 substrate fluorescence, 15 min
Outline: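 Unlinked NS2B/NS3, 25 nM; Rhod110 peptide, 1.5 microM; compounds, up to 114 microM. Reaction run 15 min at RT in 10 mM Tris-HCl pH 8.0, 0.01% Tween 20; kinetic fluorescence change fitted with a 4-parameter Hill model.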

Measured: Potency

C[C@](O)(CS(=O)(=O)c1ccc(F)cc1)C(=O)Nc1ccc(C#N)c(C(F)(F)F)c1
not listed: [14] | [15] | [16] | [17] | [18] | [19] | [20]
inactive: all other assays above

C[C@]12Cc3cn[nH]c3C[C@@H]1CC[C@@H]1[C@@H]2CC[C@@]2(C)[C@H]1CC[C@]2(C)O
inactive: [13]

COP(=S)(OC)SCN1C(=O)c2ccccc2C1=O
inactive: [13]

O=C(Nc1ccc(Br)cc1)c1cc(Br)cc(Br)c1O
active: [14] 27.1 µM | [15] 19.2 µM | [16] 21.5 µM | [13] 35.5 µM

CCCCCN(C)CCC(O)(P(=O)(O)O)P(=O)(O)O
inactive: [17] | [18]

CC[N+]1(CC)CCC(OC(=O)C(O)(c2ccccc2)c2ccccc2)C1 (configuration not stated)
inactive: [13]

O=c1oc2ccccc2c(O)c1Cc1c(O)c2ccccc2oc1=O
inactive: [14] | [13]

CC(C)N(CCC(C(N)=O)(c1ccccc1)c1ccccn1)C(C)C (configuration not stated)
inactive: [17] | [18] | [13]

C[C@]12CC[C@@H]3c4ccc(OC(=O)N(CCCl)CCCl)cc4CC[C@H]3[C@@H]1CC[C@@H]2O
active: [15] 21.5 µM | [13] 15.8 µM

c1ccc2c(c1)sc1ccccc12
inactive: [13]

CC(=O)C1CCOC1=O (configuration not stated)
inactive: [13]

O=c1c(C2CC(c3ccc(-c4ccc(Br)cc4)cc3)Cc3ccccc32)c(O)sc2ccccc12 (configuration not stated)
active: [15] 19.2 µM | [16] 12.1 µM

O=C1OC(CCN2CCCCC2)OC1(c1ccccc1)c1ccccc1 (configuration not stated)
inactive: [13]

CCOP(=S)(OCC)Oc1ccc2c(C)c(Cl)c(=O)oc2c1
inactive: [1] | [4] | [6] | [19] | [7] | [8] | [9] | [10] | [11] | [12] | [13]

O=c1[nH]oc2c1CCNC2
inactive: [17] | [18] | [13]

CC(C)=CC1C(C(=O)OCN2C(=O)C3=C(CCCC3)C2=O)C1(C)C (configuration not stated)
inactive: [13]

O=C(N/N=C/c1ccc([N+](=O)[O-])o1)c1cc([N+](=O)[O-])cc([N+](=O)[O-])c1O
not listed: [3] | [4] | [14] | [15] | [16] | [17] | [18] | [20]
inactive: all other assays above

C[C@]12CCC(=O)C=C1CC[C@@H]1[C@H]3CC[C@](C)(O)[C@@]3(C)CC[C@@H]12
inactive: [13]

COC(=O)[C@@H](N)CCCN/C(N)=N/[N+](=O)[O-]
inactive: [13]

CC(C)c1cccc(C(C)C)c1O
inactive: [17] | [18] | [13]

C[C@]12CCC(=O)C=C1CC[C@@H]1[C@@H]2CC[C@@]2(C)[C@H]1CC[C@]2(C)O
active: [19] 18.5 µM
inactive: [1] | [2] | [5] | [7] | [8] | [9] | [10] | [11] | [12] | [13]

NCCc1ccc(O)cc1
inactive: [17] | [18] | [13]

O=C1OC(c2ccc(O)c(S(=O)(=O)O)c2)(c2ccc(O)c(S(=O)(=O)O)c2)c2c(Br)c(Br)c(Br)c(Br)c21
active: [20] 3.16 µM
inactive: [14]

O=C(CCCN1CCC2(CC1)C(=O)NCN2c1ccccc1)c1ccc(F)cc1
inactive: [17]

COc1ccc2c(c1OC)C(=O)O[C@H]2[C@@H]1c2cc3c(cc2CCN1C)OCO3
inactive: [17] | [13]

CC(C)(C)NCC(O)c1ccccc1Cl (configuration not stated)
inactive: [17] | [18] | [13]

CN1C(=O)CCS(=O)(=O)C1c1ccc(Cl)cc1 (configuration not stated)
inactive: [17] | [18] | [13]

CCC1(c2ccc(N)cc2)CCC(=O)NC1=O (configuration not stated)
inactive: [17] | [18] | [13]

CC(NC(C)(C)C)C(=O)c1cccc(Cl)c1 (configuration not stated)
active: [2] 23.3 µM | [3] 2.93 µM | [6] 4.14 µM | [19] 4.65 µM | [10] 18.5 µM
inactive: [4] | [5] | [8] | [12] | [17] | [18] | [13]

Nc1ccccc1
inactive: [13]

C=C(C)[C@H]1CN[C@H](C(=O)O)[C@H]1CC(=O)O
inactive: [17] | [18] | [13]

O=C(O)CCCc1ccc(N(CCCl)CCCl)cc1
inactive: [6] | [19] | [7] | [8] | [9] | [11] | [12] | [13]

O=P1(N(CCCl)CCCl)NCCCO1 (configuration not stated)
not listed: [1] | [14] | [15] | [16] | [17] | [20]
inactive: all other assays above
